Screening data as filed in PubChem.
AmpC detergent – inhibitors of E. coli AmpC beta-lactamase with detergent. Potency, µM (doses to about 114 µM), hits mostly inhibitors. 370,000 tested, 0.041% active. P00811. AmpC hydrolysis of nitrocefin, absorbance 480 nm, 0.01% Triton; also: nearly all actives have a fitted effect of over 25% in size
Target sequence (P00811 whole entry, looked up): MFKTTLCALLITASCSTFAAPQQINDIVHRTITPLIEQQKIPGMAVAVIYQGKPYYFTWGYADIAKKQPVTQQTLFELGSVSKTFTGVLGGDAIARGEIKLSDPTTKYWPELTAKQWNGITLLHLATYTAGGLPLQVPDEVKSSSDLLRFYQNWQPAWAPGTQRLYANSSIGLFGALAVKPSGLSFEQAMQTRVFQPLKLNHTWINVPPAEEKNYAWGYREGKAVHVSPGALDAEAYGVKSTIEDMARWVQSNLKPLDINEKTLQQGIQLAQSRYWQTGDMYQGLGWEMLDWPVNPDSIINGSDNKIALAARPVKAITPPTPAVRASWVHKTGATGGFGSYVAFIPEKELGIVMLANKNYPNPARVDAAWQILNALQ
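20 mM phosphate pH 7.0 + 0.01% (detergent screen) or 0.0001% Triton X-100; 5.3 nM AmpC reagent; cpd preinc 15 min RT; nitrocefin (800 uM stock) to start; A480 q20 s × 4 min; Activity was normalised to no-enzyme and no-compound control wells.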
CHX counter – affects cycloheximide protein synthesis inhibition readout, counter-screen; cell reporter, cycloheximide protein synthesis inhibition counterscreen; max response, %; 300,000 tested, 12% active; in the data active = max response mostly above about 13%, no sharp cut-off; inactive = mostly below about 14%; also: read at 38.3 µM for the half of the compounds with a filed dose
Shiga toxin inh – inhibitors of Shiga toxin in Vero cells. Vero cells, Shiga toxin protein synthesis inhibition reporter. inhibition, % at 38.7 µM. 290,000 tested, 9.2% active. AID 2315; in the data active = inhibition mostly above about 28%, no sharp cut-off; inactive = mostly below about 43%
NS1 function inh – inhibitors of influenza NS1 protein function; Potency, µM (doses to about 46.1 µM); 270,000 tested, 0.4% active; AID 2326; calls by dose curve; also: actives are rising curves; nearly all actives have a fitted effect of over 50% in size
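Read-out: OD600 growth recovery of NS1-expressing budding yeast. Cells grown overnight at 30C in -URA glucose medium, washed, resuspended and diluted 1:100 in 2% galactose assay medium, pH 6.0. Same strain lacking NS1 served as positive control.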
AmpC inh no detg – inhibitors of E. coli AmpC beta-lactamase without detergent; P00811; AmpC nitrocefin hydrolysis, absorbance 480 nm, 0.0001% Triton; Potency, µM (top dose mostly 57.1 µM), most hits filed as inhibitors; 330,000 tested, 0.52% active; AID 485341; also: nearly all actives have a fitted effect of over 20% in size
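20 mM phosphate pH 7.0 + 0.01% (detergent screen) or 0.0001% Triton X-100; 5.3 nM AmpC reagent; cpd preinc 15 min RT; nitrocefin (800 uM stock) to start; A480 q20 s × 4 min; Activity was normalised to no-enzyme and no-compound control wells.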
A number is an active result; i = inactive; ? = inconclusive; nt = no result shown; + = active, no number; [ ] = remark or other dose. The full list was thinned out, with hits kept by preference. Unless noted, calls follow the shape of the dose curve; as a rule, active = well fitted curve in the direction sought with a large enough effect; inconclusive = small, poorly fitted or top-dose-only effect, or another doubt; inactive = no such curve, though single readings can be large; an effect the other way counts as inactive or inconclusive.

SMILES	AmpC detergent	CHX counter	Shiga toxin inh	NS1 function inh	AmpC inh no detg
CC(NC(=O)C1=CC=CN2CCS(=O)(=O)N=C12)c1ccc(Cl)cc1Cl (stereo not drawn)	i	nt	nt	nt	i
CC1CCN(c2nc3ccc(C(=O)N4CCN(Cc5ccc6c(c5)OCO6)CC4)cc3s2)CC1	i	136	+	i	i
COC(=O)c1cc(COC(=O)COc2ccc(C)c(C)c2)oc1C	i	i	i	i	i
CCN(CC)C(=O)C(=O)Nc1ccc(F)c(Cl)c1	i	28	88	i	i
Cn1c(CC(=O)Nc2ccccc2)cc2ccccc21	i	40	46	i	i
CC(=O)Nc1ccc(NC(=O)CSc2nnc(NC(=O)c3cccc(F)c3)s2)cc1	i	i	i	i	i
O=[N+]([O-])c1ccccc1CSc1nc2ccccc2o1	i	39.8	74.5	i	i
CCOC(=O)c1cnn(-c2cc(Oc3ccccc3)ncn2)c1N	i	i	i	i	i
CCCCOc1ccc(CSc2n[nH]c(C)n2)cc1	i	32.5	92.9	i	i
Cc1ccc(NC(=O)COc2ccc(C3SCCS3)cc2)cc1	?	i	i	i	i
NNC(=O)C=C1CCN(c2ncc(C(F)(F)F)cc2Cl)CC1	i	18	i	i	i
N#C/C(=C1\CCCN1)c1ccc2ccccc2n1	?	i	i	i	i
CSCCC(NS(=O)(=O)c1ccc2c(c1)oc(=O)n2C)C(=O)N1CCN(c2cc(Cl)ccc2C)CC1 (stereo not drawn)	i	nt	nt	nt	nt
Cc1nc2sc(C(N)=O)c(N)c2c(C)c1CC(=O)c1ccccc1	?	30	92	nt	i
CC(C)C(=O)N1CCN(c2ccc([N+](=O)[O-])c(NC(C)c3ccccc3)c2)CC1 (stereo not drawn)	i	i	i	i	i
CCOC(=O)CSc1nc2cc(C)cc(C)c2cc1C#N	i	14	i	i	i
COc1ccc(NC(=O)CSCC(=O)NCCc2ccccn2)cc1	i	i	i	i	i
Cc1ccc(OCCn2c(C3CC(=O)N(Cc4ccc(F)cc4)C3)nc3ccccc32)c(C)c1 (stereo not drawn)	i	nt	nt	nt	nt
CCC1Sc2ccc(S(=O)(=O)CCC(=O)Nc3cc(C)ccn3)cc2NC1=O (stereo not drawn)	i	i	i	i	i
COc1cc(NC(=O)C2CCN(c3cnc4ccccc4n3)CC2)cc(OC)c1OC	i	nt	nt	nt	nt
CS(=O)(=O)c1ccc2nc(NC(=O)C3=NN(c4ccccc4)C(=O)CC3)sc2c1	i	i	i	i	i
O=C(Nc1cccc(NC(=O)c2cccs2)c1)c1ccco1	i	i	i	i	i
CNc1oc(-c2ccccc2Cl)nc1C#N	i	17	i	i	i
O=C(O)CCSCC(=O)c1ccc2c(c1)OCCO2	i	i	i	i	i
O=C(NC1CCCCC1)C(c1ccncc1)N(C(=O)c1csnn1)c1ccccc1F (stereo not drawn)	?	i	i	i	i
SMILES	AmpC detergent	CHX counter	Shiga toxin inh	NS1 function inh	AmpC inh no detg
O=C(c1ccco1)c1cn(Cc2ccc(Cl)cc2)c2ccccc12	i	22.7	i	i	i
O=C(NNc1nc2ccccc2s1)Nc1ccc(Cl)c(Cl)c1	i	40	60	i	i
Clc1nccnc1N/N=C/c1ccc(Br)cc1	i	39.5	40.4	i	i
O=C(CSc1nnc(-c2ccco2)o1)c1ccc[nH]1	i	50.1	110.3	nt	i
Cc1ccc(CNC(=O)CNS(=O)(=O)c2cccs2)cc1	i	nt	nt	nt	nt
CC(=O)N(C)c1ccc(NC(=O)N2CCOCC2)cc1	i	i	i	i	i
Cc1cnc(C(=O)Nc2ccc(S(=O)(=O)N(C(C)C)C(C)C)cc2)cn1	i	i	nt	i	i
CC1(C(=O)NCCOc2ccccc2Cl)CC1(Cl)Cl (stereo not drawn)	i	i	i	i	i
COC1C(O)C(CO)OC1n1cnc2c(NC3CCCCC3)ncnc21 (stereo not drawn)	nt	i	i	nt	nt
CC(C)N1CC(COc2ccc(Br)cc2)OC1=O (stereo not drawn)	i	i	i	i	i
CCOC(=O)C1CCN(c2ncnc3c2cnn3C)CC1	i	i	i	i	i
CCSc1nnc2c(n1)OC(c1sccc1C)N(C(C)=O)c1ccccc1-2 (stereo not drawn)	i	nt	nt	nt	nt
O=C(Nc1ccc2nc(SCC(=O)N3CCOCC3)sc2c1)c1ccc(F)cc1	i	nt	nt	nt	nt
COc1ccc(OCc2cc(C(=O)N[C@H]3CCCCNC3=O)no2)c(Cl)c1	i	49	58	i	i
CN(CC1CCOCC1)C(=O)CC1C(=O)NCCN1Cc1cccc(F)c1 (stereo not drawn)	?	i	i	i	i
CCOc1ccc(OCCCCNCCN)cc1	?	i	i	i	i
Cc1cccc(-c2cc(C(=O)Nc3ccncc3)c3ccccc3n2)c1	i	8.4	i	i	i
CCC(=O)Nc1cccc(Br)c1	i	i	i	i	i
CN(C)CCC(=O)[C@@]1(O)CC[C@H]2[C@H]3CC=C4C[C@@H](O)CC[C@]4(C)[C@H]3CC[C@]21C	nt	nt	nt	i	nt
OC(CCN1CCOCC1)c1ccccc1 (stereo not drawn)	?	i	i	i	i
Cc1cc(N)ccc1NC(=O)CN1CCCC1	i	i	i	i	i
CC(=O)NC(=S)Nc1ccc(N2CCOCC2)c(S(=O)(=O)Nc2cc(Cl)ccc2Cl)c1	i	i	i	nt	i
C/C(=N\Nc1ccc([N+](=O)[O-])cc1)c1ccco1	i	47	34	i	i
C/C(CC(=O)Nc1cccc(Cl)c1Cl)=N\NC(=O)c1ccccc1N	i	37	112	i	i
C/C(CC(=O)NC12CC3CC(CC(C3)C1)C2)=N\NC(=O)Cc1cccs1	i	i	i	i	i
SMILES	AmpC detergent	CHX counter	Shiga toxin inh	NS1 function inh	AmpC inh no detg
CC(=O)c1ccc(NC(=O)COc2ccccc2-c2nc(-c3cccc(C)c3)no2)cc1	i	nt	nt	nt	nt
CN(C)c1ccc(/C=N\NC(=O)c2cnc3ccccc3c2)cc1	nt	nt	nt	i	nt
COc1ccc2oc(C(=O)NN3C(C)CCCC3C)c(C)c2c1 (stereo not drawn)	?	i	i	nt	i[11.4 µM]
CN(CC(=O)NCCc1ccc(Cl)cc1)S(=O)(=O)c1cccs1	i	22	34	i	i
O=C(c1ccc2ccccc2c1)C1CCCN(S(=O)(=O)c2cccnc2)C1 (stereo not drawn)	i	i	i	i	i
On1c(-c2ccc(Cl)cc2)nc2ccccc21	?	43	63	nt	i
Oc1ccc(Br)cc1/C=N/N1CCN(Cc2ccccc2)CC1	i	i	i	i	i
c1cncc(-c2nc(-c3ccc4c(c3)OCO4)cs2)c1	i	28	85	i	i
CC(Oc1ccc(-c2ccccc2)c(F)c1)c1ccn(S(=O)(=O)c2ccc(F)cc2)n1 (stereo not drawn)	i	i	i	i	i
CC(=O)Nc1ccccc1C(=O)C(=O)Nc1ccc(F)c(Cl)c1	i	20	i	i	i
COc1ccc2nc(NC(=O)c3ccccc3C(=O)O)sc2c1	i	i	i	i	i
Cc1csc(NC(=O)c2cccn2C)n1	i	62	102	i	i
COc1ccc(-c2nc(CN(CC3CCC(=O)N3)C(C)C)c(C)o2)c(C)c1C (stereo not drawn)	i	24.8	86.7	i	i
C[N+]1(C)CCO[C@](O)(c2ccccc2)C1	nt	nt	nt	i	nt
O=C(Nc1ccccn1)c1sc2cc([N+](=O)[O-])ccc2c1Cl	i	20.9	59.1	i	i
